Screening results as filed in PubChem.
Shown are actives, neighbours in structure and some others; about 11% of the full set was active somewhere.
Lmaj promast: Leishmania major promastigote growth inhibition, primary screen. Leishmania major promastigotes, resazurin fluorescence viability. inhibition, % at 10 µM. 9% of 200,000 active. AID 1063, 2008; in the data active = inhibition above about 50%;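 note: promastigotes grown with compound for 44 hours at 28 °C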
Insulin prom inh: inhibitors of insulin promoter-driven GFP, primary screen, imaging, TRM-6 cells (human fetal islet line), eGFP reporter, cell count. reporter expression induced with tamoxifen. inhibition, % at 2 µM. 0.9% of 130,000 active. AID 1273, 2008;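 active = inhibition above the mean plus 3 SD, with well images judged a real hit on visual review, cut at about 60% in these data, passing the limit was not always enough; inconclusive = inhibition over the cutoff but images rejected on review; inactive = inhibition not above the cutoff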
WT yeast gro inh: growth inhibition of WT strain, primary screen, mitochondrial fusion inhibitor project, WT and mutant strains, chemical genetic; mitochondrial fusion phenotypic screen; inhibition, % at 10 µM; 2.1% of 190,000 active; in the data active = inhibition above about 58%; tested in S. cerevisiae
Insulin prom up: insulin promoter activators in MIN6 cells, imaging, high-content screening, mouse beta cells | MIN6 insulin promoter-GFP reporter; active compounds read high | 0.3% of 190,000 active | z-score at 5 µM;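 active = z-score above 3 at 5 µM with at least 500 cells counted in the well; inconclusive = wells under 500 cells, flagged as cytotoxic or low count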
Autophagy HCS: autophagy modulators in MEF cells, primary screen, imaging, high-content, MEF GFP-LC3; calls only at 10 µM (by protocol); 0.98% of 190,000 active; MEF GFP-LC3 puncta imaging; test concentration mostly 10 µM;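 active = percentage of spot-positive cells more than 3 SD above its plate mean, without a fluorescence outlier flag or 80% toxicity; inconclusive = no clear call, values can overlap the other calls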;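 note: spot-positive cell cutoff set from DMSO-treated cells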
An asterisk follows results filed as active.

CCC(C)NC(=O)CSc1nc2n[nH]c(C)c2c(=N)n1-c1ccc(OC)cc1 (configuration not stated) was read as Lmaj promast 4, WT yeast gro inh -18, Insulin prom up -0.63 and Autophagy HCS inactive.
Screening O=C(NC12CC3CC(CC(C3)C1)C2)N1CCN(C2CCCCC2)CC1 returned Lmaj promast 85*, WT yeast gro inh -4, Insulin prom up -0.21 and Autophagy HCS inactive.
Screening COc1cnc(SC)nc1Nc1ccc(C#N)cc1 returned Insulin prom up -1.
For CC(C)(O)C#Cc1ccc(CN2CCN(CCc3ccccc3)C(CCO)C2)s1 (configuration not stated) the results were Lmaj promast 80*, WT yeast gro inh 6, Insulin prom up 0.04 and Autophagy HCS inactive.
Screening CCCC1=C(C(=O)OCC)C(c2ccc(OC)c(CSc3ccccn3)c2)C(C#N)=C(N)O1 (configuration not stated) returned Lmaj promast 10, WT yeast gro inh 14, Insulin prom up 0.26 and Autophagy HCS inactive.
For Cc1ccc(O)c(N=NC2=C(O)CC(C)(C)CC2=O)c1 the results were Lmaj promast 99*, Insulin prom inh -12, WT yeast gro inh -5, Insulin prom up -0.13 and Autophagy HCS inactive.
Screening CC(=O)NCCNS(=O)(=O)c1ccc(C)c([N+](=O)[O-])c1 returned Lmaj promast -1, WT yeast gro inh -2, Insulin prom up -0.8 and Autophagy HCS inactive.
For Oc1ccc(/C=N/Nc2cc(N3CCCC3)nc(N3CCCC3)n2)cc1 the results were Lmaj promast 13, WT yeast gro inh 63*, Insulin prom up 0.37 and Autophagy HCS inactive.
Screening CSc1nc(-c2ccco2)nn1C(=O)c1ccco1 returned Lmaj promast 30, WT yeast gro inh -8, Insulin prom up -6.6 and Autophagy HCS inactive.
`COc1cc2c(cc1OC)-c1cc(NC3CCCC3)nc(=O)n1CC2` gave Lmaj promast 7, Insulin prom inh -29, WT yeast gro inh 5, Insulin prom up 0.19 and Autophagy HCS inactive.
Screening Cc1cccc(N(Cc2ccccc2)C(=O)CCl)c1 returned Lmaj promast 81*, WT yeast gro inh -27, Insulin prom up 0.88 and Autophagy HCS inconclusive.
Screening COc1ccccc1NC(=S)NCCSc1ccc(Cl)cc1 returned Lmaj promast 8, Insulin prom inh -56, WT yeast gro inh 78*, Insulin prom up -0.38 and Autophagy HCS inactive.
For O=c1cc(NS(=O)(=O)c2ccccc2)nc(SCc2c(Cl)cccc2Cl)[nH]1 the results were Lmaj promast 69*, Insulin prom inh 41, WT yeast gro inh -1, Insulin prom up -0.56 and Autophagy HCS inactive.
`CCOc1cc(C=O)c(Br)cc1OC1CCCC1` gave Lmaj promast 83*, Insulin prom inh 23, WT yeast gro inh 6, Insulin prom up 0 and Autophagy HCS inactive.
C=CCn1c(SCc2nc3cc(C(=O)OC)ccc3c(=O)[nH]2)nc2sc(CC)cc2c1=O was read as Lmaj promast 59*, Insulin prom inh 11, WT yeast gro inh 2, Insulin prom up 0.15 and Autophagy HCS inactive.
`Oc1ccc(C[C@@H]2CNC(=S)N2CCCCC2CCCCC2)cc1` gave Lmaj promast 21, WT yeast gro inh 91*, Insulin prom up -1 and Autophagy HCS inactive.
CC(C)(C)C(=O)NC(=S)NNC(=O)c1ccc(Cl)cc1Cl was read as Lmaj promast -7, WT yeast gro inh -4, Insulin prom up -0.24 and Autophagy HCS inactive.
`COc1ccc(NC(=O)CCC(=O)N/N=C/c2ccc([N+](=O)[O-])s2)cc1` gave Lmaj promast 100*, WT yeast gro inh 75, Insulin prom up -0.17 and Autophagy HCS inactive.
For CC(C)C(c1nnnn1C(C)(C)C)N1CCOCC1 (configuration not stated) the results were Lmaj promast 0, Insulin prom inh 5, WT yeast gro inh -1, Insulin prom up 1.5 and Autophagy HCS inactive.
`COc1ccc(N(CC(=O)NCCC2=CCCCC2)S(=O)(=O)c2ccc(C)cc2)cc1OC` gave Lmaj promast 85*, Insulin prom inh -22, WT yeast gro inh 6, Insulin prom up -0.15 and Autophagy HCS inactive.
`Cc1nc2c(Cl)cc(Cl)cc2[nH]1` gave Lmaj promast 18, Insulin prom inh 73*, WT yeast gro inh 19, Insulin prom up -0.31 and Autophagy HCS inactive.
Screening Cc1cc(Oc2cnn(C(C)(C)C)c(=O)c2Cl)cc(C(C)C)c1 returned Lmaj promast 10, Insulin prom inh -45, WT yeast gro inh 67* and Autophagy HCS inactive.
Screening CC1(C)CC(=O)C2=C(C1)OC(N)=C(C#N)C2c1ccccc1 (configuration not stated) returned Lmaj promast -3, WT yeast gro inh 9, Insulin prom up 0 and Autophagy HCS inactive.
For Nc1cc(=O)[nH]c(=S)n1-c1ccccc1 the results were Lmaj promast -6, Insulin prom inh -7, WT yeast gro inh 59*, Insulin prom up -0.75 and Autophagy HCS inactive.
Screening O=C(Nc1ccccc1)c1sc(N2CCOCC2)nc1-c1ccccc1 returned Lmaj promast 13, WT yeast gro inh 7, Insulin prom up 0.33 and Autophagy HCS inactive.
`Cc1c(Cl)c([N+](=O)[O-])nn1CC(=O)Nc1ccc2c(c1)OCO2` gave Lmaj promast 81*, Insulin prom inh -53, WT yeast gro inh 4, Insulin prom up -0.21 and Autophagy HCS inactive.
For COc1ccc(C(=O)NC(=S)NNC(=O)c2cnccn2)cc1OC the results were Lmaj promast 100*, WT yeast gro inh 8, Insulin prom up -0.19 and Autophagy HCS inactive.
Screening CCOC(=O)C1=C(C)NC(C)=C(C(=O)OCC)C1C(=O)OCC(=O)N1CCc2ccccc21 returned Lmaj promast 97*, Insulin prom inh -22, WT yeast gro inh 14, Insulin prom up -0.87 and Autophagy HCS inactive.
Screening CC(C)(C)C(=O)c1sc2nc(-c3cccs3)cc(C(F)(F)F)c2c1N returned Lmaj promast 54*, Insulin prom inh -36, WT yeast gro inh 6 and Autophagy HCS active.
C(=N\N1CCN(C2c3ccccc3-c3ccccc32)CC1)/c1ccccn1 was read as Lmaj promast -3, Insulin prom inh 3, WT yeast gro inh 67*, Insulin prom up -0.65 and Autophagy HCS inactive.
Screening Cc1ccc(OCCn2cnc(Cl)c2Cl)cc1 returned Lmaj promast -3, Insulin prom inh -53, WT yeast gro inh -4, Insulin prom up 0.02 and Autophagy HCS inactive.
For CC1=NN(c2ccccc2)C(=O)C1C(=O)c1cc([N+](=O)[O-])cc([N+](=O)[O-])c1 (configuration not stated) the results were Lmaj promast -20, WT yeast gro inh 4, Insulin prom up 2 and Autophagy HCS inactive.
For O=C(Nc1ccc(N2CCN(C(=O)c3cccs3)CC2)c(Cl)c1)c1ccco1 the results were Lmaj promast -4, Insulin prom inh 23, WT yeast gro inh 3, Insulin prom up -0.28 and Autophagy HCS inactive.
Screening CCN1/C(=C/c2ccc3ccccc3[n+]2CC)C=Cc2ccccc21 returned Lmaj promast 101*, Insulin prom inh -223, WT yeast gro inh 83*, Insulin prom up inconclusive and Autophagy HCS active.
